Data published in PubChem BioAssay (NCI).
Compounds without any hit were thinned out: in the full panel of roughly 83,000, 20% have a hit.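 Each cell line was grown in a 96-well plate and treated with one concentration of compound for 48 hours. Values below 10 were considered active.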 Values without a mark were called inactive. Calls of active or inactive are those of the source.

System: HCT-15 colon
Test: NCI-60 one-dose screen, 48 h (100 = growth as untreated, 0 = no growth, -100 = all killed)
Conditions: 10 µM

Row | SMILES | growth
1 | Cc1ccc(/C=C/C(=O)c2ccc(NC(=O)CSc3nnc(-c4c[nH]c5ccccc45)n3-c3ccccc3)cc2)cc1 | 79.5%
2 | O=C(Nc1nc2ccc([N+](=O)[O-])cc2s1)Nc1cc(Cl)ccc1I | -58.2% (active)
3 | Cc1ccc(C(=O)CSc2nnc(-c3c[nH]c4ccccc34)n2-c2ccccc2)cc1 | 43.8%
4 | COc1ccc2[nH]c(O)c(N=NC(=O)c3cc(-c4ccc(C)cc4)nc4ccccc34)c2c1 | 62.8%
5 | Cn1cc(/C=N/Nc2cccc(Cl)n2)c2ccccc21 | 28.2%
6 | N#Cc1ccc(-c2nn(-c3ccc(C(=O)O)cc3)cc2CNc2ccc(Cl)cc2)cc1 | 47.3%
7 | O=c1[nH]c2ccccc2cc1CSc1ccc(Nc2nccc(-c3ccc4ccccc4c3)n2)cc1 | 30.6%
8 | OCCCNc1oc(-c2ccccc2)nc1[P+](c1ccccc1)(c1ccccc1)c1ccccc1 | 45.9%
9 | COc1ccc(C(=O)/C=C/c2cc(C(F)(F)F)cc(C(F)(F)F)c2)cc1S(N)(=O)=O | -58.6% (active)
10 | CS(=O)(=O)Nc1ccc(-c2ccc3c(c2)ncn3-c2ccc(NC(=O)Nc3ccc(Cl)c(C(F)(F)F)c3)cc2)cc1 | -91.3% (active)
11 | O=c1nc(-c2ccccc2)cc(-c2cc3ccccc3nc2Cl)[nH]1 | -64.1% (active)
12 | COc1cccc(/C=C2\N=C(C)N(CCc3ccc(S(N)(=O)=O)cc3)C2=O)c1 | 105%
13 | O=S(=O)(Nc1ncccn1)c1ccc(-n2c(-c3ccccc3)nc(-c3ccccc3)c2-c2ccccc2)cc1 | 80.7%
14 | Cc1ccc(-c2nc(Nc3ccc(S(N)(=O)=O)cc3)c3ccccc3n2)cc1 | 1.3% (active)
15 | COc1ccc(C(C)=C(c2ccc(OCCCN(C)C)cc2)c2ccc(OCCCN(C)C)cc2)cc1 | -72.7% (active)
16 | COC[C@@H](CC(C)C)N=C1NC(=O)/C(=C/c2ccc3ncsc3c2)N1 | 1.92% (active)
17 | Cc1ccc(-c2nc3ccc(C(=O)N=Nc4c(O)[nH]c5ccc(Cl)cc45)cc3[nH]2)cc1 | 67.7%

Row | SMILES | growth
18 | COc1cccc(/C=N/NC(=O)c2ccc3nc(-c4ccc(Cl)cc4)[nH]c3c2)c1O | 4.8% (active)
19 | N#Cc1ccc(-c2nn(-c3ccc(C(=O)O)cc3)cc2CNc2ccc(Oc3ccccc3)cc2)cc1 | 49.7%
20 | CC(=O)c1ccc(Nc2nc(SCCC(C)C)nc(-c3ccc(F)cc3)c2C#N)cc1 | 63.8%
21 | Cc1cc(C)nc(NS(=O)(=O)c2ccc(N/C(N)=N/c3nccc(-c4ccccc4)n3)cc2)n1 | 59.4%
22 | COc1cccc(-c2ccnc(/N=C(\N)Nc3ccc(S(=O)(=O)Nc4nc(C)cc(C)n4)cc3)n2)c1 | 104%
23 | CC(=O)C1=C(C)NC(SCC(=O)Nc2ccc(S(=O)(=O)Nc3cc(C)on3)cc2)=NC1c1ccccc1 (stereo not drawn) | 96.3%
24 | COc1cccc2nc(Nc3ccc(F)c(NC(=O)c4ccc(CN5CCN(C)CC5)c(C(F)(F)F)c4)c3)ccc12 | -83% (active)
25 | CNCc1cccc2c1OCCCCCC[C@@](C)(O)CC1(CC1)S(=O)(=O)c1ccc(cc1)-c1cnc(N)c(n1)C(=O)N2 | -96.6% (active)
26 | CN(C)c1ccc(/C=C/c2nc3ccccc3c(=O)n2CC(=O)Nc2ccccc2)cc1 | 52.4%
27 | O=C1CCC(N2Cc3c(C#CCCCNC(=O)c4ccc(NC(=O)[C@@H]5NC6(CCCCC6)[C@@]6(C(=O)Nc7cc(Cl)ccc76)[C@H]5c5cccc(Cl)c5F)cc4)cccc3C2=O)C(=O)N1 (stereo partly drawn) | 41.8%
28 | O=C(N/N=C/c1ccc(-c2cccc([N+](=O)[O-])c2)o1)c1[nH]c2ccc(Br)cc2c1-c1ccccc1 | 0.278% (active)
29 | O=C(c1ccc(Cl)cc1)C1[C@H](c2ccccc2Br)[C@@H](c2ccccc2)NC12C(=O)Nc1ccc(Br)cc12 (stereo partly drawn) | 9.81% (active)
30 | O=C(c1ccc(Cl)cc1)C1[C@H](c2ccccc2Br)[C@@H](c2ccccc2)NC12C(=O)Nc1ccccc12 (stereo partly drawn) | 12%
31 | O=C(Nc1cc(Cl)cc(Cl)c1)Nc1cc(Cl)cc(Cl)c1 | -23.1% (active)
32 | CC(C)C1=C[C@@]23CC[C@@H]4[C@](C)(CCC[C@]4(C)C(=O)NCc4ccccc4)[C@H]2C[C@@H]1[C@H]1C(=O)CCC(=O)[C@H]13 | 56%
33 | COc1ccc(Nc2nc(N)n(Cc3cccc(Br)c3)n2)cc1 | 8.53% (active)
